Results: PubChem BioAssay AID431 (Sanford-Burnham Center for Chemical Genomics, 2006)
The campaign covered roughly 63,000 compounds. About 1,100 (1.7%) were called active. The sample as a whole holds a higher share of actives than the screen did. Potency and affinity values are given separately. Unmarked numbers belong to inactive results.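 The calls were made as follows: active = compounds whose percent cytotoxicity in the single-dose primary screen, scaled between solvent and toxic-drug controls, exceeds 50; inactive = the rest.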

Assay: cytotoxicity in KRAS-transformed pancreatic duct cells, primary screen, cell-based, fluorescence, HTS (AID 431);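 also: 0% = DMSO solvent wells and 100% = doxorubicin-treated wells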
Conditions: HPDE-C7K KRASV12 cells, Alamar Blue viability, 48 h; at 10 µM; hits give high values
Compound `CCc1nnc(NC(=O)c2cnccn2)s1` has a cytotoxicity of -15.3%.
With `COCCn1c(N)c(C(=O)NCC2CCCO2)c2nc3ccccc3nc21` (stereo not drawn) the cytotoxicity was 15.6%.
With `O=C(NCc1ccccn1)C1CCN(S(=O)(=O)c2cccs2)CC1` the cytotoxicity was -6.5%.
`CC1CCN(C(=O)CSc2nc(N)cc(N)n2)CC1` showed a cytotoxicity of -11.1%.
For `CC(=O)C(C(C)=O)c1c(Cl)c(O)c(O)c2c(C(=O)c3ccccc3)coc12`, the cytotoxicity was 76.1% (active).
For `COC(=O)c1ccc(N=c2sc(C(=O)OC)cc(=O)n2C)cc1`, the cytotoxicity was -16.7%.
Compound `CCOC(=O)C1CCN(Cc2nc3ccccc3c(=O)n2-c2ccc(OCC)cc2)CC1` has a cytotoxicity of 7.8%.
In the case of `C=CCn1cnc2c(c1=O)c1nc3ccccc3nc1n2/N=C/c1cccc(OC)c1`, the cytotoxicity is reported as 55.1% (active).
Compound `O=C(Nc1nc2ccccc2n1CCN1CCCCC1)c1ccco1` has a cytotoxicity of -5%.
For `C=CCNC(=O)c1c(N)n(-c2ccc3c(c2)OCO3)c2nc3ccccc3nc12`, the cytotoxicity was -6.4%.
In the case of `CCCCOC(=O)c1ccc(NC(C)=O)cc1`, the cytotoxicity is reported as -20.2%.
Work on `CCN1CCN(c2ncnc3c2cnn3-c2ccc(C)cc2C)CC1` yielded a cytotoxicity of 11.6%.
`O=C(CSc1nc(Nc2ccccc2)nc(N2CCOCC2)n1)Nc1ccc2c(c1)OCCO2` gave a cytotoxicity of 11.5%.
In the case of `COc1cccc(-c2nnc3n2N=C(c2cccc(Br)c2)CS3)c1`, the cytotoxicity is reported as -14.8%.
Compound `O=C(OC(C(=O)NCC1CCCO1)c1ccc(F)cc1)c1ccco1` (stereo not drawn) has a cytotoxicity of -12.4%.
With `CCN1CCCC1CNc1ncnc2c1[nH]c1ccc(Cl)cc12` (stereo not drawn) the cytotoxicity was 10.9%.
For `Cc1ccc(/C(C#N)=C\c2cn(C)c3ccccc23)cc1`, the cytotoxicity was 35.2%.
For `O=C(NCc1ccccn1)c1ccc(/C=N/O)nc1`, the cytotoxicity was 0.9%.
In the case of `CCCOc1c(OC)cccc1C1CC(=O)Nc2cc3c(cc21)OCCO3` (stereo not drawn), the cytotoxicity is reported as 68.7% (active).
In the case of `CCCNS(=O)(=O)c1ccc(CCC(=O)N2CCOCC2)cc1`, the cytotoxicity is reported as 3.7%.
For `Cc1nnc(NC(=O)c2ccc(S(=O)(=O)N3CCCCCC3)cc2)o1`, the cytotoxicity was 6.5%.
Compound `Cc1n[nH]c(C)c1C(=O)CC1(O)C(=O)N(CCc2ccccc2)c2ccc(Cl)cc21` (stereo not drawn) has a cytotoxicity of 16.8%.
Compound `CCCCCCOC(=O)C1=C(C)NC(=O)NC1c1ccc(O)cc1` (stereo not drawn) has a cytotoxicity of -1.4%.
In the case of `CCOC(=O)C1C(=O)CC(C)(O)C(C(=O)OCC)C1c1ccco1` (stereo not drawn), the cytotoxicity is reported as 1.3%.
For `CCCCCOc1ccc(C(=O)NC(C(=O)O)C(C)C)cc1` (stereo not drawn), the cytotoxicity was 6.5%.
Compound `O=C(NC1CCCCC1)C1CCN(S(=O)(=O)c2cccc3cccnc23)CC1` has a cytotoxicity of -12.2%.
With `O=C(Nc1ncnc2sc3c(c12)CCCCC3)c1ccco1` the cytotoxicity was 7.3%.
With `CCOC(=O)CSC1=C(C#N)C(c2ccc(C)o2)CC(=O)N1` (stereo not drawn) the cytotoxicity was 67.9% (active).
Work on `Cc1sc2nc(SCC(=O)c3cccs3)n(Cc3ccco3)c(=O)c2c1C` yielded a cytotoxicity of 31.6%.
With `CCN(CC)S(=O)(=O)c1ccc(OCC(=O)NCc2ccccc2)cc1` the cytotoxicity was 7.9%.
Compound `CCCCn1c(SCC(=O)Nc2cc(C)on2)nc2ccccc2c1=O` has a cytotoxicity of -8.1%.
In the case of `CCN1CCN(Cc2cc(=O)oc3cc(C)cc(C)c23)CC1`, the cytotoxicity is reported as 7.2%.
With `CCOC(=O)c1[nH]c(C)c(C(=O)OCC)c1C` the cytotoxicity was -10%.
`Cc1ccc2[nH]c(C)c(CN(C)C3CCN(C)CC3)c(=O)c2c1` gave a cytotoxicity of -9.9%.
Work on `O=C(CSC1=NCCS1)NC1CCCCC1` yielded a cytotoxicity of 3.6%.
With `CC(=O)Nc1ccc(S(=O)(=O)N(C)c2ccc(O)cc2)cc1` the cytotoxicity was -12.1%.
Work on `CCOc1ccc(-c2nnn(CC(=O)NCc3ccco3)n2)cc1` yielded a cytotoxicity of 0.2%.
Work on `COc1ccc(CCNc2nc(N3CCCCC3)nc(N3CCCCC3)n2)cc1OC` yielded a cytotoxicity of 45.3%.
Work on `Cc1cc(O)c(-c2cc(C(=O)Nc3ccc(S(=O)(=O)N4CCOCC4)cc3)[nH]n2)cc1C` yielded a cytotoxicity of 6.5%.
With `Cc1ccc2[nH]c(=O)c(CN(CCc3ccccc3)C(c3nnnn3Cc3ccco3)C(C)C)cc2c1` (stereo not drawn) the cytotoxicity was 60.2% (active).
In the case of `COc1cc(-c2nc3cnccc3n2C)cc(OC)c1OC`, the cytotoxicity is reported as -11.3%.
With `Cc1cc(-c2[nH]nc3c2C(c2ccsc2)C(C#N)=C(N)O3)c(C)s1` (stereo not drawn) the cytotoxicity was -9.2%.
Work on `CCOC(=O)c1cnc(SC2CC(=O)N(c3ccc(OC)c(OC)c3)C2=O)nc1N` (stereo not drawn) yielded a cytotoxicity of -9.5%.
For `COc1ccc(/C(O)=C2/C(=O)C(=O)N(CCCC(=O)O)C2c2ccc(OC)c(OC)c2)cc1` (stereo not drawn), the cytotoxicity was -0.6%.
With `CCOC(=O)c1sc(NC(=O)c2ccco2)nc1C` the cytotoxicity was 5.9%.
`O=C(CN1C(=O)C2C3C=CC(C3)C2C1=O)N1CC(=O)N(CCc2ccccc2)C(=O)C1` (stereo not drawn) gave a cytotoxicity of -4.4%.
With `O=C(O)c1[nH]c2ccc(Cl)cc2c1CC(=O)N1CCN(C(=O)c2ccco2)CC1` the cytotoxicity was 3.2%.
With `COc1ccc(OC)c(Nc2nc(-c3sc(C)nc3C)cs2)c1` the cytotoxicity was 26.2%.
`COc1cc(-c2nnc(COc3ccc4ccccc4c3)o2)cc(OC)c1OC` showed a cytotoxicity of 36.9%.
In the case of `OC1CCCN(Cc2cccc3ccccc23)C1` (stereo not drawn), the cytotoxicity is reported as 9.5%.
In the case of `CC1CC(C)CN(C(=O)CCCn2c(=S)[nH]c3ccccc3c2=O)C1` (stereo not drawn), the cytotoxicity is reported as -3.1%.
`Cn1c(=O)c2c(SCc3ccccn3)nc(-c3ccccc3)nc2n(C)c1=O` showed a cytotoxicity of 6.7%.
With `CC(C)Cn1c(N)c(C(=O)NCCN2CCOCC2)c2nc3ccccc3nc21` the cytotoxicity was -5.3%.
For `Cc1ccccc1C(=O)Nc1nnc(-c2ccc(F)cc2)o1`, the cytotoxicity was 10.5%.
With `COc1ccccc1NC(=O)Cc1noc(CSc2cc(C)c3ccccc3n2)n1` the cytotoxicity was -4.4%.
In the case of `C/C=C(/C(=C/C)c1ccc(O)cc1)c1ccc(O)cc1`, the cytotoxicity is reported as 111% (active).
With `Cc1oc2c(O)c(O)ccc2c(=O)c1-c1cnn(-c2ccccc2)c1` the cytotoxicity was 0.8%.
With `c1ccc(Cn2ncc3c(NCc4ccco4)ncnc32)cc1` the cytotoxicity was 8.3%.
`O=C(Nc1ccc(F)cc1Cl)c1ccc2c(=O)n3c(nc2c1)CCCCC3` showed a cytotoxicity of -3.1%.
Work on `COC(=O)c1cn(CC(=O)N2CCCCCC2)c2ccccc12` yielded a cytotoxicity of 3.6%.
`CC1CCN(c2nc3c(c(=O)n(C)c(=O)n3C)n2CCSc2nc3ccccc3s2)CC1` gave a cytotoxicity of -22%.
With `c1ccc(Nc2nc(N3CCCCC3)nc(N3CCNCC3)n2)cc1` the cytotoxicity was 75.8% (active).
Work on `COC(=O)c1sccc1NC(=O)c1ccc(OC)cc1` yielded a cytotoxicity of 13.2%.
In the case of `CCN(CC)C(=O)c1sc(NC(=O)Cc2cccs2)c(C#N)c1C`, the cytotoxicity is reported as -10.4%.
`CC(C)(C)NC(=O)CSc1nsc(SCC(=O)NC(C)(C)C)c1C#N` gave a cytotoxicity of 11.8%.
For `CCCn1c(SCC(=O)NCC2CCCO2)nc2c1c(=O)n(C)c(=O)n2C` (stereo not drawn), the cytotoxicity was 2.7%.
Compound `COc1ccc2oc(-c3ccccc3)c(C(N)=O)c2c1` has a cytotoxicity of -8.2%.
For `O=C(c1cccc(-c2nnc(-c3ccccc3)o2)c1)N1CCCCC1`, the cytotoxicity was 14%.
For `c1cc2c(cc1Nc1nc(-c3ccc4c(c3)OCO4)cs1)OCCO2`, the cytotoxicity was 56.7% (active).
`CC(C)n1c(C(=O)OCC(=O)NCc2ccc3c(c2)OCO3)cc2sccc21` gave a cytotoxicity of 22.7%.
`O=C(O)c1cccc(S(=O)(=O)N2CCCC2)c1` showed a cytotoxicity of -8.3%.
Compound `O=C(Nc1ccc(C(F)(F)F)cc1)C1CCCN1S(=O)(=O)c1cccc2cccnc12` (stereo not drawn) has a cytotoxicity of 16.9%.
For `CCCc1nc(NC2CCCCC2)c(C#N)c2c1COC(C)(C)C2`, the cytotoxicity was -33.6%.
`COC(=O)c1nnn(-c2nc(N3CCCCC3)nc(N3CCCCC3)n2)c1C` showed a cytotoxicity of -3.1%.
In the case of `O=C(Nc1ccc2oc(=O)ccc2c1)c1cccnc1`, the cytotoxicity is reported as 7.9%.
`Cc1cc2c(c(=O)n1CCN(C)C)C(c1ccncc1)C(C#N)=C(N)O2` (stereo not drawn) gave a cytotoxicity of 20.9%.
In the case of `CCOc1ccc(-c2[nH]ncc2Oc2cccc(OC)c2)c(O)c1`, the cytotoxicity is reported as 58.3% (active).
`CCN(CC)C(=O)CSc1nc(C)cc(-c2cccs2)c1C#N` showed a cytotoxicity of 2.8%.
Compound `CCOC(=O)CSc1nc(N)c(C#N)c(-c2ccc(OC)cc2)c1C#N` has a cytotoxicity of -14.8%.
In the case of `COc1ccc(CN2C(=O)NC3(CCCCCC3)C2=O)cc1F`, the cytotoxicity is reported as -2.8%.
Work on `CS(=O)(=O)N1CCc2cc(S(=O)(=O)N3CCN(Cc4ccc5c(c4)OCO5)CC3)ccc21` yielded a cytotoxicity of 7.7%.
Compound `O=S1(=O)CCC(NCC2CCCO2)C1` (stereo not drawn) has a cytotoxicity of 6.3%.
For `Cc1ccc(-n2nnc3c(SCC(=O)NCc4ccco4)ncnc32)cc1`, the cytotoxicity was 8.5%.
For `COc1ccc(Nc2cc(C)nc(-n3nc(C)cc3C)n2)cc1`, the cytotoxicity was 79.2% (active).
Compound `CCN1CCCC1CNCc1ccc(Cl)cc1Cl` (stereo not drawn) has a cytotoxicity of 12.8%.
`COc1ccc(S(=O)(=O)N(CC(=O)O)Cc2ccccc2)cc1OC` gave a cytotoxicity of 1.8%.
In the case of `COc1ccccc1NC(=O)N1CCCC1C(=O)Nc1nnc(C(C)C)s1` (stereo not drawn), the cytotoxicity is reported as 4.6%.
Compound `CCC(C)[C@H](NC(=O)NCc1cccs1)C(=O)OC` (stereo partly drawn) has a cytotoxicity of 7.9%.
Compound `O=C(NCc1ccco1)c1cc(-c2ccncc2)nc2ccccc12` has a cytotoxicity of -8.1%.
Work on `CCC(=O)c1ccccc1OCCCN1C(=O)NC(C)(C)C1=O` yielded a cytotoxicity of 21%.
`CCCC(=O)c1cc(F)c(N2CCN(C(=O)OCC)CC2)cc1C` gave a cytotoxicity of -0.7%.
For `O=C(NCc1ccc2c(c1)OCO2)c1ccc(-c2ccc(Cl)cc2)o1`, the cytotoxicity was 61.3% (active).
Work on `O=C(O)c1cccc(Nc2nc(N3CCOCC3)nc(N3CCOCC3)n2)c1` yielded a cytotoxicity of 1.7%.
Compound `O=C(COc1ccc(Cl)cc1)NCc1nnc(SCC(=O)Nc2ccccc2)o1` has a cytotoxicity of -7.7%.
With `CCOC(=O)c1cc(-c2ccco2)nc2c1c(C)nn2-c1ccccc1` the cytotoxicity was -7.1%.
With `Cn1c(=O)c2c(nc(SCC(=O)O)n2Cc2cccc(C(F)(F)F)c2)n(C)c1=O` the cytotoxicity was -7.6%.
Work on `COC(=O)c1ccc(CN2C(=O)NC3(CCCCC3C)C2=O)o1` (stereo not drawn) yielded a cytotoxicity of 3.4%.
In the case of `Cn1nnnc1SCc1nc2ccccc2[nH]1`, the cytotoxicity is reported as 3.7%.
